# The sample as a whole holds a higher share of hits than the screen did.
# KDM5B inhibitor: Primary screen for KDM5B Histone Demethylases FDH-coupled qHTS; Potency, µM (titrated, usually from 57.7 µM), usual class: inhibitors; hit rate 2.6% among 220,000; AID 1347165, 2019; KDM5B demethylase, FDH-coupled NADH fluorescence (FDH is formaldehyde dehydrogenase); Lysine-specific demethylase 5B (Homo sapiens), Q9UGL1; active means well fitted inhibition curve with a large enough effect; further: 0% is about no effect; nearly all actives have a fitted effect of over 70% in size
#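 Compound dilutions met 200 nM (final) KDM5BΔAP for 10 min at room temperature before substrate addition. The substrate mix held 12.5 µM H3K4me3 with cofactors 25 µM α-ketoglutarate and 50 µM Fe²⁺. NADH signal gain over 30 min defined activity.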
# The depositor's hits bear a star; i = inactive; ! = not confirmed by another sample. Potency means the concentration at half of the fitted maximal effect.
SMILES,KDM5B inhibitor
CCc1nc(-c2c3n(c(=O)n(Cc4ccc(C)cc4)c2=O)CCCC3)no1,i
CN1CCCC2(C1)CN(C)c1ccc(C(=O)NCC3CCCCC3)cc12 (centres undefined),35.5µM*
CC(=O)Nc1ccc(NC(=O)c2ccc(C)cc2Cl)cc1,i
Cc1c(C(=O)N(C)c2ccccc2)sc2nc3n(c(=O)c12)CCCC3,i
COc1ccc(OC)c([S+](=O)([O-])c2nnn3c2nc(NCCCOC(C)C)c2ccccc23)c1,89.1µM*
COc1cc(OC)c(OC)cc1CN1C[C@@H]2C(=O)N(C)C(=O)[C@@H]2C1,i
CN(C)c1cccc(-c2cc3c(cn2)CN(Cc2cccnc2)CCN3)c1,i
Cc1noc([C@@H](C)NC(=O)c2cccs2)c1C(=O)O,i
C#CCNC(=O)c1cc(-c2ccc(Cl)cc2Cl)c2cccn2n1,i
COc1cccc(CN2CC[C@H]3COC(=O)N3c3cc(C)ccc3C2)c1,i
COc1ccc(CNC(=O)c2nn(-c3ccccc3C)c(=O)cc2OC)cc1,i
O=C(NCC1CCCCC1)c1ccc2c(c1)N(S(=O)(=O)c1ccccc1)CC2,i
O=C(CC12CC3CC(CC(C3)C1)C2)Nc1ccc2oc(-c3cccnc3)nc2c1,i
CC(C)(Cc1ccc(F)cc1)NC(=O)C1CCC(=O)N(Cc2ccccn2)C1 (centres undefined),i
CCNCc1ccc(OCc2cccs2)c(OC)c1,i
Cc1cc(C)c(C)c(S(=O)(=O)N2CCN(C(=O)Cc3c(C)nn(C)c3C)CC2)c1C,i
COC[C@@H]1CN(C(=O)c2ccoc2C)C[C@H]1c1nc(C)no1,i
CN(C)S(=O)(=O)c1cc(NC(=O)CN2CCc3sccc3C2c2ccccc2)ccc1Cl (centres undefined),i
Cc1ccc(CN2CCCC3(COc4ccccc4C(=O)N3)C2)cc1 (centres undefined),35.5µM*
CC(=O)N1CCC(N2CC[C@H](c3nc4ccc(F)cc4[nH]3)C2)CC1,i
COCCNC(=O)c1ccc(OC2CCN(CC3CCOC3)CC2)c(Cl)c1 (centres undefined),i
COc1cccc(Nc2ccc3c(n2)C(C)(C(=O)NC2CCN(C)CC2)CN(C)C3)c1 (centres undefined),i
CCc1nc2nccc(-c3ccc4c(c3)OCCCO4)n2n1,28.2µM*
CCCCn1nc(C(=O)Oc2ccc(C(C)=O)cc2)c2ccccc2c1=O,i
Fc1ccc(CNC2=NCCNC23CCCCCC3)cc1,i
COc1cccc(-c2ccc(CN3CCCC(c4nc5ccc(C)cc5c(=O)[nH]4)C3)cc2)c1 (centres undefined),35.5µM*!
Cc1ccc(C(=O)COC(=O)c2cc3ccccc3oc2=O)cc1,i

# Source: PubChem
